Measurements published in PubChem BioAssay.

These compounds were tested on Human papillomavirus type 1a E7 protein (residues 1-88) (assay: HPV1a E7 small-molecule binders, primary screen, biochemical, small-molecule microarray, residues 1-88, 635 nm (AID 1129)). Conditions: small-molecule microarray binding, fluorescence 635 nm; higher = more signal.

SMILES | composite z-score
COCCOC(=O)N1C(=O)[C@@]2(c3cc(C#CCC(C(=O)OC)C(=O)OC)ccc31)[C@H](c1ccccc1OCCO)N1[C@H](c3ccccc3)[C@H](c3ccccc3)OC(=O)[C@H]1[C@@H]2C(=O)N1CCN(c2ncccn2)CC1 | 1.12
C=C(CCCC)/C(=C/C[C@@H](OC(=O)c1ccncc1)c1ccc(OCCO)cc1)c1cc(C(=O)OC)ccc1OC | 1.12
CCCCN1CC=CC23O[C@@H]4C=CCCOC(=O)C4[C@H]2C(=O)N(CCCCCCO)[C@@H]3C1=O (stereo not given in full) | -0.268
CN(C)CCCC[C@@H]1NC(=O)[C@H]2C[C@@H](C(=O)NCCCCCCN)[C@@H](c3ccc(O)cc3)N2C1=O | 1.09
COc1ccc(-c2cc3c(c(-c4ccc(Oc5ccccc5)cc4)n2)[Si](C(C)C)(C(C)C)OC3)cn1 | -0.221

The compounds below were run against Focal adhesion kinase 1 (Homo sapiens) (UniProt Q05397) (assay: PTK2 protein binding on printed compound slides – biochemical, small-molecule microarray, 635/667 nm fluorescence, BSA, DTT, primary screen (AID 1130;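 note: composite of spot emission at 667 nm and signal to noise over triplicate slides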)). Conditions: 635 nm fluorescence, higher = more signal.
Sequence of Focal adhesion kinase 1 (Homo sapiens) (Q05397 whole entry, looked up): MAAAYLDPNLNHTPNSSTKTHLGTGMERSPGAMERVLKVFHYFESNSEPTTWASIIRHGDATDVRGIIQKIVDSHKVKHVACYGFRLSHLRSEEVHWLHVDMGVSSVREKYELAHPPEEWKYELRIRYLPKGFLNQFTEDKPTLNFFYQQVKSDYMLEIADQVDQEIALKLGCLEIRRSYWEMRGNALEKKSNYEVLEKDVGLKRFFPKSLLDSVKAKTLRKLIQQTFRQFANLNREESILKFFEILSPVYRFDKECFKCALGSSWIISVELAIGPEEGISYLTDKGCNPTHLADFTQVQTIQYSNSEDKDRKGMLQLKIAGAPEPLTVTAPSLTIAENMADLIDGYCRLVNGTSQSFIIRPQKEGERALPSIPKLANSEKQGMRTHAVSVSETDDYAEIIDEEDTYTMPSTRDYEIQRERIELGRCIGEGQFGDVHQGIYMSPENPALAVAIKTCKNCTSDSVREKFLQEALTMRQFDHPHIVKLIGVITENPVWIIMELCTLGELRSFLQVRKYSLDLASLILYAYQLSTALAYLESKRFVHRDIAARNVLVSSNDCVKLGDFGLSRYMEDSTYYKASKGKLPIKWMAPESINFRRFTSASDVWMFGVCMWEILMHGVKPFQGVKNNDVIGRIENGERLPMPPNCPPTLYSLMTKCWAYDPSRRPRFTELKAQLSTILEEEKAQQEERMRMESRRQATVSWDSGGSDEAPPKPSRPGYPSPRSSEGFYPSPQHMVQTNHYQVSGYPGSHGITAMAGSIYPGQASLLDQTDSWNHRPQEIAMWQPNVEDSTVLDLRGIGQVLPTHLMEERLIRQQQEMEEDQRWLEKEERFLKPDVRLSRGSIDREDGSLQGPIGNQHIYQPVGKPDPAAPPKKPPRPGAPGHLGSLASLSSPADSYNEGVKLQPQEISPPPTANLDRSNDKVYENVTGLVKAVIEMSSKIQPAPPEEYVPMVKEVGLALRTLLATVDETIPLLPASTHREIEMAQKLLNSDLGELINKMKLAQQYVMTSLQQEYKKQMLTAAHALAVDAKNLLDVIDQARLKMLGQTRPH

SMILES | composite z-score
CC#CC(=O)Oc1ccccc1C=CC(=O)OCC | -0.0142
CC(C)CNC(=O)[C@@]1(Cc2ccccc2I)c2ccccc2C(=O)N(C2CCCCC2)[C@H]1c1ccc(CO)cc1 | 0.321
O=C(c1ccccc1)N1C(=O)[C@]2(COC(c3ccc(OCCCO)cc3)=N2)Cc2ccccc21 | 0.628
CC(C)(C)OC(=O)CC[C@]1(C(=O)N2CCOCC2)N=C(c2ccc(OCCCO)cc2)O[C@H]1c1ccccc1N=[N+]=[N-] | 0.566
COCCOC(=O)N1C(=O)[C@@]2(c3cc(C#CCC(C(=O)OC)C(=O)OC)ccc31)[C@H](c1ccccc1OCCO)N1[C@H](c3ccccc3)[C@H](c3ccccc3)OC(=O)[C@H]1[C@@H]2C(=O)NC[C@H](O)c1ccccc1 | 0.9
COCCCNC(=O)[C@]1(CCC(=O)OC(C)(C)C)N=C(c2ccc(OCCCO)cc2)O[C@@H]1c1ccccc1CN=[N+]=[N-] | 0.383
CCOC(=O)C1=C[C@@H](C(C)(C)C)N(S(=O)(=O)c2ccc(C)cc2)[C@H]1c1ccc(F)cc1 | -0.225
COc1cc(NN2C(C(O)c3ccco3)C=CC3C(=O)N(c4ccccc4)C(=O)C32)cc(OC)c1OC (stereo not given) | 0.21
CCC(CC)C(O)C1C=CC2C(=O)NC(=O)C2N1Nc1ccc(Cl)cc1Cl (stereo not given) | 0.383
CCCC[C@H]1OB(O)C[C@H]2C1=C(COC)Cn1c(=O)n(-c3ccccc3)c(=O)n12 | -0.0429
C=C(COC)/C(=C/C[C@@H](OC(C)=O)c1ccc(OCCO)cc1)c1cnc2ccccc2c1 | -0.514
CN(C)C(=O)[C@@]1(CCS(=O)(=O)c2ccccc2)COC(c2ccc(OCCCO)cc2)=N1 | 0.119
CCCCCCc1nc(-c2ccc(OC)nc2)cc2c1[Si](C(C)C)(C(C)C)O[C@H]2c1ccccc1 | 0.0202
O=C(CS)NCCCCCCNC(=O)[C@@H]1C[C@@H]2C(=O)N[C@@H](Cc3ccccc3)C(=O)N2[C@@H]1c1cccc(OCCO)c1 | 0.385
COC(=O)[C@@]1(Cc2ccc(OC)cc2)[C@H]2c3cc(C(=O)N(C)C)n(Cc4ccc(S(C)(=O)=O)cc4)c3C[C@H]2CN1C(=O)c1ccccc1 | 1.07
O=C1C[C@@](C(=O)NC2CC2)(c2ccc([N+](=O)[O-])cc2)[C@@H](c2ccc(CO)cc2I)N1C1CCCCC1 | -0.109
CN1C=C(C(=O)OCCS(C)(=O)=O)C(C(=O)OCCS(C)(=O)=O)=CC(c2ccc(CO)cc2)=CC1C1CC1 (stereo not given) | 0.0684
O=C1NC(=O)C2C1C=CC(C(O)c1cc(C(F)(F)F)cc(C(F)(F)F)c1)N2Nc1ccccn1 (stereo not given) | 0.187

SMILES | composite z-score
CN(C)CCCCCCNC(=O)[C@@H]1C[C@@H]2C(=O)N[C@@H](Cc3ccccc3)C(=O)N2[C@@H]1c1ccc(O)cc1 | 0.303
Cc1nc2cc(Br)ccc2c(=O)o1 | 0.201
O=C(NC1CC1)[C@@H]1c2ccccc2C(=O)N(Cc2ccccc2Cl)[C@H]1c1ccc(CO)cc1 | 1.06
O[C@@H](Cc1ccccc1)[C@H]1C2C=CCCC=C2CN1Cc1cccc(Cl)c1 (stereo not given in full) | 0.184
COCCOC(=O)N1C(=O)[C@@]2(c3cc(C#CCNC(N)=O)ccc31)[C@H](C(=O)N1CCN(c3ncccn3)CC1)[C@H]1C(=O)O[C@H](c3ccccc3)[C@H](c3ccccc3)N1[C@@H]2c1ccc(OCCO)cc1 | -0.171
COCCOC(=O)N1C(=O)[C@@]2(c3cc(C#CCNC(N)=O)ccc31)[C@H](C(=O)Nc1nc3ccccc3s1)[C@H]1C(=O)O[C@H](c3ccccc3)[C@H](c3ccccc3)N1[C@@H]2c1ccc(OCCO)cc1 | 0.346
CC(C)C(O)C1C=CC2C(=O)N(c3ccccc3)C(=O)C2N1Nc1ccc([N+](=O)[O-])cc1 (stereo not given) | 0.774
CCOC(=O)C[C@H]1[C@H](OC(=O)c2ccccc2-c2ccccc2)[C@@H](NC(=O)CC(C)C)c2cc(OCCCO)ccc2N1C(=O)Cc1ccc(OC)cc1 | -0.0432
C=C(CCCC)/C(=C/C[C@H](OC(C)=O)c1ccccc1OCCO)c1cc(C(=O)OC)ccc1OC | -0.0155
C=CCC(OC(C)=O)[C@@H]1[C@@H](N(Cc2ccc(-c3ccccc3)cc2)C(=O)Cc2ccc(OC)cc2)c2cc(OCCCO)ccc2N1C(=O)Cc1ccc2ccccc2c1 (stereo not given in full) | 0.151
COc1ccc(CCNC(=O)[C@@]2(Sc3ccc(C)cc3)CC(=O)N(C3Cc4ccccc4C3)[C@@H]2c2ccc(CO)cc2I)cc1 | 0.235
COC(=O)[C@@]1(Cc2ccccc2)N=C(c2ccc(OCCCO)cc2)O[C@H]1c1ccccc1 | 0.428
COCCOC(=O)N1C(=O)[C@@]2(c3cc(C#CCC(C(=O)OC)C(=O)OC)ccc31)[C@H](c1ccccc1OCCO)N1[C@H](c3ccccc3)[C@H](c3ccccc3)OC(=O)[C@H]1[C@@H]2C(=O)N1CCN(c2ncccn2)CC1 | 0.966
C=C(CCCC)/C(=C/C[C@@H](OC(=O)c1ccncc1)c1ccc(OCCO)cc1)c1cc(C(=O)OC)ccc1OC | 0.0056
CCCCN1CC=CC23O[C@@H]4C=CCCOC(=O)C4[C@H]2C(=O)N(CCCCCCO)[C@@H]3C1=O (stereo not given in full) | 0.0134
CN(C)CCCC[C@@H]1NC(=O)[C@H]2C[C@@H](C(=O)NCCCCCCN)[C@@H](c3ccc(O)cc3)N2C1=O | 0.333
COc1ccc(-c2cc3c(c(-c4ccc(Oc5ccccc5)cc4)n2)[Si](C(C)C)(C(C)C)OC3)cn1 | 0.158
